PubChem BioAssay (NCATS)
Where “and” joins values, the source holds several entries; their conditions need not be identical. Equal values may be shown once. Records with an inconclusive call do not appear. A call without a number means that no potency is given here. Unmarked numbers belong to inactive results. Calls of active or inactive are those of the source. Calls follow the shape of the dose curve; as a rule, active = well fitted inhibition curve with a large enough effect in the repeat runs; inconclusive = weak or mixed curves; inactive = flat fitted curve, though single readings scatter.

Molecular target: Cytochrome P450 2D6 (Homo sapiens) (UniProt P10635)
Sequence (P10635 whole entry, looked up): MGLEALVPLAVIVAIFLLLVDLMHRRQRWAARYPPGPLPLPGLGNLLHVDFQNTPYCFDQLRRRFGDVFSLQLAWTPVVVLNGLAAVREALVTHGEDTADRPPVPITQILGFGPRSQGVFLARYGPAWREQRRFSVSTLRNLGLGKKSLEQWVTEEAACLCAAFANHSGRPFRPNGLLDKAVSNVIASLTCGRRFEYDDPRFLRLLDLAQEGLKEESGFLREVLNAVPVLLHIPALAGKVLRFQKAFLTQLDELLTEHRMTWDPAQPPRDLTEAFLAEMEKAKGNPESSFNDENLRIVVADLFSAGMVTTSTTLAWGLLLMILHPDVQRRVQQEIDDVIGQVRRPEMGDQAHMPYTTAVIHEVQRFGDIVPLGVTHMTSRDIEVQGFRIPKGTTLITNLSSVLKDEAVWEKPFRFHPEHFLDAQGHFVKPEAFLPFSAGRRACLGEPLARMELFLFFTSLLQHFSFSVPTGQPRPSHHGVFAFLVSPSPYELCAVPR
Assay: Cytochrome P450 family 2 subfamily D member 6 (CYP2D6) small molecule antagonists: luciferase biochemical (cell-free) qHTS assay (AID 1645840); also: nearly all actives have a fitted effect of over 55% in size
Conditions: P450-Glo CYP2D6 enzyme, luciferin luminescence, 1 h; series mostly up to 57.4 µM
Procedure: National Center for Advancing Translational Sciences [NCATS] Assay Overview: Cytochrome P450 (CYP) enzymes are membrane-bound hemeproteins that play a key role in metabolism of drugs and xenobiotics. Assaying the effect of chemicals on CYP isozymes is useful to minimize the adverse drug reactions and toxicities in drug development process. Chemical compounds were tested for their effect on CYP enzyme activities by using P450-Glo (TM) screening systems (Promega Corporation, Madison, WI). These systems provide a luminescent method containing proluciferin substrates and are converted to luciferin products by CYP isozymes. The luciferin products formed are detected with a luciferin detection reagent, and the amount of light produced is proportional to CYP activity. P450-Glo (TM) CYP2D6 screening system (Catalog. No. V9890) was used to detect the compounds that interfere in CYP2D6 activity.
Assay Protocol Summary: Two ul of enzyme-substrate mix was dispensed into medium binding white/solid 1536-well plates (Greiner Bio-One North America Inc., Monroe, NC) using a Flying Reagent Dispenser (FRD, Aurora Discovery, San Diego, CA). […] The assay plates were incubated at room temperature for 10 min. Then 2 ul of NADPH regeneration solution was added to each well of the assay plates using an FRD and incubated at room temperature for 1 h. The reaction was stopped by adding 4 ul of detection reagent using an FRD and after 20 min incubation at room temperature, the luminescence signal was measured using a ViewLux plate reader (Perkin Elmer, Shelton, CT). Data were expressed as relative luminescence units.
Potency is read from the fitted curve at half-maximal effect.

SMILES | Potency | activity change, negative = inhibition
Nc1ncn([C@@H]2O[C@H](CO)[C@@H](O)[C@H]2O)c(=O)n1 | inactive | 
CC(C)NNC(=O)c1ccncc1 | inactive | 
NC1=NCC2c3ccccc3Cc3ccccc3N12 (stereo not given) | 1.55 µM (active) | 
CCOC(=O)c1cnc2c(cnn2CC)c1NN=C(C)C | inactive | 
COCCCC/C(=N\OCCN)c1ccc(C(F)(F)F)cc1 | 0.977 µM (active) | 
CN(C)CC[C@@H](c1ccc(Br)cc1)c1ccccn1 | 4.9 µM (active) | 
Cc1ccc(Cl)c(Nc2ccccc2C(=O)O)c1Cl | inactive | 
CCn1cc(C(=O)O)c(=O)c2cc3c(cc21)OCO3 | inactive | 
C[n+]1cc2c3c(ccc2c2ccc4cc5c(cc4c21)OCO5)OCO3 | 6.74 µM (active) | 
COC(=O)C1=C(C)NC(C)=C(C(=O)OC(C)(C)CN(C)CCC(c2ccccc2)c2ccccc2)C1c1cccc([N+](=O)[O-])c1 (stereo not given) | 2.75 µM (active) | 
CCN1CCc2nc(N)oc2CC1 | inactive | 
CCOC(=O)C1=C(C)NC(C)=C(C(=O)OC)C1c1cccc([N+](=O)[O-])c1 (stereo not given) | 13.8 µM (active) | 
CCCCNC(=O)NS(=O)(=O)c1ccc(C)cc1 | inactive | 
C[N+](C)(C)CCOC(=O)CCC(=O)OCC[N+](C)(C)C | inactive | 
O=C1NCN(c2ccccc2)C12CCN(CCCC(c1ccc(F)cc1)c1ccc(F)cc1)CC2 | 0.436 µM (active) | 
CN1CCN(CC(=O)N2c3ccccc3C(=O)Nc3cccnc32)CC1 |  | 3.24% [at 4.83 µM]
C[C@]12CCC(=O)C=C1CC[C@@H]1[C@@H]2CC[C@@]2(C)[C@H]1CC[C@]2(O)C(=O)CO | inactive | 
OC(CCN1CCCCC1)(c1ccccc1)C1CCCCC1 (stereo not given) | 1.74 µM (active) | 
CC(C(=O)O)c1ccc(CC2CCCC2=O)cc1 (stereo not given) | inactive | 
Cc1cc(C)c(/C=C2\C(=O)Nc3ccccc32)[nH]1 | inactive | 

SMILES | Potency | activity change, negative = inhibition
CN(C)CC/C=C1\c2ccccc2COc2ccccc21 | 1.95 µM (active) | 
CC(C)(Oc1ccc(CCNC(=O)c2ccc(Cl)cc2)cc1)C(=O)O | inactive | 
COc1ccc(CN(CCN(C)C)c2ccccn2)cc1 | 195 nM (active) and 213 nM (active) | 
CC(N=C(NC#N)Nc1ccncc1)C(C)(C)C (stereo not given) | 21.9 µM (active) | 
COC(=O)[C@@H](N)Cc1ccc(O)c(O)c1 | inactive | 
C[N+](C)(C)CCCCCCCCCC[N+](C)(C)C | inactive | 
FC(F)(F)c1ccccc1-n1ccnc1 | 3.47 µM (active) | 
CCN(Cc1ccncc1)C(=O)C(CO)c1ccccc1 (stereo not given) | inactive | 
NC(=O)N1c2ccccc2C=Cc2ccccc21 | inactive | 
O=C(O)CN(CCN(CC(=O)O)CC(=O)O)CCN(CC(=O)O)CC(=O)O | inactive | 
Brc1c(NC2=NCCN2)ccc2nccnc12 | 21.9 µM (active) | 
O=c1[nH]c(=O)n([C@H]2C[C@H](O)[C@@H](CO)O2)cc1Br | inactive | 
CCO/C([O-])=N/c1c[n+](N2CCOCC2)no1 | inactive | 
C[C@@H](O)[C@H]1C(=O)N2C(C(=O)O)=C(SCCN=CN)C[C@H]12 | inactive | 
Cc1ccc(=O)n(-c2ccccc2)c1 | inactive | 
NC(N)=N/N=C/c1c(Cl)cccc1Cl | 9.77 µM (active) | 
NC/C=C/C(=O)O | inactive | 
C=CCc1ccccc1OCC(O)CNC(C)C (stereo not given) | 6.92 µM (active) and 8.49 µM (active) | 
CNC1(C)C2CCC(C2)C1(C)C (stereo not given) | inactive | 
c1cnc(N2CCN(Cc3ccc4c(c3)OCO4)CC2)nc1 | 0.871 µM (active) | 
